# This is part of a sample that, as a whole, favours compounds with a hit. Of some 83,000 tested, about 20% had one in any assay.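 The endpoint reported here, percent growth, reads 100 for growth as untreated, 0 for no net growth and -100 for all cells dead.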 Unmarked numbers belong to inactive results. Activity calls are given as the source filed them. How the source made its calls: active means growth percent below 10; inactive means the rest.
# How the values were obtained:
# Experiment in all cases: NCI-60 one-dose screen, 48 h (100 = growth as untreated, 0 = no growth, -100 = all killed)
# Conditions in all cases: 10 µM
# [1] = system: NCI-H23 lung
# [2] = system: NCI-H226 lung
# [3] = system: NCI-H322M lung
# [4] = system: HOP-62 NSCLC
# [5] = system: NCI-H460 lung
# [6] = system: HOP-92 NSCLC
# [7] = system: NCI-H522 lung
# [8] = system: A549/ATCC NSCLC
# [9] = system: 786-0 renal
# [10] = system: COLO 205 colon
# [11] = system: DU-145 prostate
# [12] = system: K-562 leukemia
# [13] = system: MDA-MB-231 breast
# [14] = system: RXF 393 renal
# [15] = system: SF-268 CNS
# [16] = system: SF-295 CNS
# [17] = system: SF-539 CNS
# [18] = system: UACC-257 melanoma
# [19] = system: M14 melanoma
Compound,growth [1],growth [2],growth [3],growth [4],growth [5],growth [6],growth [7],growth [8],growth [9],growth [10],growth [11],growth [12],growth [13],growth [14],growth [15],growth [16],growth [17],growth [18],growth [19]
O=[N+]([O-])c1ccc(-c2nc(-c3ccccc3)c(-c3ccccc3)n2-c2ccccc2)cc1,25.2%,57%,58.5%,38.2%,36.4%,-12.6% (active),-11.7% (active),34.6%,57.3%,68.1%,49.4%,-25% (active),14.3%,73.9%,65.8%,16.6%,57.8%,57.4%,49.6%
C=CCn1ccc(=O)nc1SC,107%,112%,111%,97.1%,104%,97.3%,100%,111%,101%,106%,117%,103%,109%,129%,108%,107%,105%,102%,104%
CCSc1nc2c([nH]1)c(=O)n(C)c(=S)n2C,98.6%,117%,117%,98%,107%,103%,102%,107%,100%,106%,112%,115%,116%,117%,106%,114%,97.9%,108%,109%
CCOC(=O)C(=O)Cc1cccnn1,101%,95.2%,109%,103%,116%,86.1%,97.2%,97.5%,96.4%,102%,113%,110%,96.4%,102%,113%,139%,92.4%,96.2%,103%
COc1ccc(C(=O)n2nc(CC(=O)NCc3ccccc3)nc2N)cc1,108%,106%,95.4%,108%,115%,111%,104%,109%,97%,117%,115%,95.7%,96.2%,118%,108%,108%,112%,105%,101%
CCN(CC)CC(O)Cc1ccc(OC)cc1 (centres undefined),108%,99.5%,121%,104%,117%,108%,97.8%,104%,100%,109%,115%,101%,105%,106%,114%,109%,97.4%,113%,116%
COC(=O)CCCCCCCCC(C)c1ccc(C(C)=O)cc1 (centres undefined),99.9%,104%,121%,100%,108%,113%,101%,105%,102%,114%,108%,92.3%,119%,111%,104%,92.1%,101%,119%,121%
CCOC(=O)c1cc2c(n1Cc1cc(OC)cc(OC)c1)-c1oncc1CC2,38.4%,30.5%,-1.31% (active),58%,9.46% (active),80%,4.32% (active),29%,33.7%,1.38% (active),13.8%,16.7%,30.4%,18.7%,50.5%,-4.53% (active),-7.41% (active),60.5%,1.54% (active)
CCOC(=O)c1c(O)c2cc(-c3ccccc3)nc(OCC)c2c(=O)n1C,85.8%,79%,122%,93.2%,110%,51.7%,98.9%,99.4%,94%,117%,107%,97.1%,95.9%,-0.249% (active),94.3%,95.6%,94.6%,54.9%,87.8%
COc1ccccc1CNCCCN1C(=O)c2ccc3c4c(ccc(c24)C1=O)C(=O)N(CCCNCCNCCCN)C3=O,6.85% (active),39.9%,27.9%,40.4%,6.29% (active),66.3%,-0.0156% (active),6.04% (active),45.4%,-59.4% (active),16.3%,10.2%,20.3%,25.2%,1.02% (active),51.3%,14.1%,-6.36% (active),46.7%
Oc1[nH]c2ccccc2c1/C=c1/cc2c(c(-c3ccc(C(F)(F)F)cc3)n1)=Nc1ccccc1-2,71.1%,54.1%,93.8%,85%,22%,20.7%,33.5%,56.8%,66%,33.9%,62.5%,22.8%,45.6%,56.1%,79.1%,37%,83.5%,82.4%,33.5%
